From the supplement of paper PMC3334620
The full ranking holds about 33,000 sequences; the median of “E-score (-0.5 to 0.5)” is about -0.013, and the highest 2% start at about 0.3. The full list was thinned out, with the highest values kept by preference.

Biological target: T1, Msn1 (UniProt P22148)
T1 sequence: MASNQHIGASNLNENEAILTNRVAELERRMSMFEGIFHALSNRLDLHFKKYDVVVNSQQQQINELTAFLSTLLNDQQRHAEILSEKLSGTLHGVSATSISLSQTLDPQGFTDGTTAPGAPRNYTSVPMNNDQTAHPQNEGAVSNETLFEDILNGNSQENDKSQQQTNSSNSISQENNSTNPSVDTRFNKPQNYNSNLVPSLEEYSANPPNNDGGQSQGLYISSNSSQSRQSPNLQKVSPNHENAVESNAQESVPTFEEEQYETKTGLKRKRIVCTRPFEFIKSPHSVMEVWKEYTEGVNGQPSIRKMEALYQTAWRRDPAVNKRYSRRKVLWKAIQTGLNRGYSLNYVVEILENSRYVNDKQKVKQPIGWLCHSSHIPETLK
Assay: PBM E-score (8-mer binding enrichment) (E-score (-0.5 to 0.5)); higher = stronger / more preferred TF binding
Details: protein concentration: 200 nM; construct: GST-full length
Protocol: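 Universal 'all 10-mer' protein binding microarrays (Agilent AMADID 015681) probed with GST-tagged S. cerevisiae TFs (full-length or DBD) made by in vitro transcription/translation (PURExpress), about 100-200 nM. Bound TF was detected with fluorescent anti-GST. Each ungapped 8-mer (which stands for itself and its reverse complement) is scored by the PBM enrichment score (E-score), a modified Wilcoxon-Mann-Whitney statistic from -0.5 to +0.5, computed with the Universal PBM Analysis Suite. Scale: above 0.35 generally sequence-specific binding.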

Point of comparison: ATAGACTA, “PBM E-score” value 0.00413. Against it:
- CACCCTAA — lower, -0.141
- CCCTCTGA — lower, -0.174
- CTAGGACC — lower, -0.0875
- CTAGGATA — lower, -0.13
- GTAGGAGA — lower, -0.204
- GTAGGACA — higher, 0.479
- GTAGGATA — lower, -0.0803
- ATAGGACG — higher, 0.242
- ATAGGACC — lower, -0.11
- ATAGGACA — higher, 0.457
- CTAGGACA — higher, 0.489
- CGCTACAC — lower, -0.231
- GCCACACA — lower, -0.0564
- AACGTTAA — higher, 0.137
- AGTAAGCG — lower, -0.082
- GAGTAGGA — lower, -0.151
- AGGAGACG — lower, -0.298
- GCTTATAA — lower, -0.0204
- ACTTATAA — higher, 0.333
- ATTTATAC — higher, 0.176
- ATTTATAA — higher, 0.322
- ACTTATAC — higher, 0.0919
- CTTTATAA — higher, 0.177
- ACCATAAA — higher, 0.173
- ATATCTGA — higher, 0.112
- CACTTCCA — lower, -0.0388
- AATGTCGC — higher, 0.398
- AGTGTCGG — higher, 0.202
- AATGTCGA — higher, 0.299
- AATGTCGG — higher, 0.33
- GATGTCGC — higher, 0.0908
- AAGGTCGT — lower, -0.0332
- AATGTCGT — higher, 0.442
- CATGTCGC — higher, 0.237
- CATGTCGG — higher, 0.224
- CTCCTTTC — lower, -0.214
- GAAAGTGC — lower, -0.0805
- ATAGACCA — lower, -0.0849
- ACGATCCC — lower, -0.232
- CGGCTCTA — lower, -0.00727
- CGGGACCA — lower, -0.152
- AGGGACGA — higher, 0.261
- AGGGACAT — higher, 0.488
- CGGGACTC — higher, 0.0112
- AGGGACCT — lower, -0.0323
- AGGGACAA — higher, 0.487
- AGGGACGG — lower, -0.35
- CGGGACAG — higher, 0.197
- CGGGACGA — higher, 0.115
- AGGGACCA — lower, -0.188
- CGGGACAA — higher, 0.463
- CGGGACAC — higher, 0.376
- GGCTAAGA — higher, 0.0666
- ATCCTAGC — lower, -0.118
- CCAAGAAA — higher, 0.0697
- AAATAGCA — lower, -0.00406
- AACCTCGT — lower, -0.0168
- AGGGACAC — higher, 0.45
- AGGGACGC — lower, -0.0191
- AGGGACAG — higher, 0.107
- AAATTTGA — higher, 0.19
- AATTTTGC — higher, 0.0375
- AAATTTGG — higher, 0.104
- AATTTTGA — higher, 0.161
- AATTTTGT — higher, 0.34
- AAATTTGT — higher, 0.363
- ACATGCGT — higher, 0.0734
- CGTGTACA — higher, 0.277
- CATTCTAG — lower, -0.0107
- CTAGCGCA — lower, -0.153
- CGCAAAGC — higher, 0.0415
- ACAATACA — higher, 0.0447
- ACAATACG — higher, 0.0932
- ACAATACT — higher, 0.325
- ATAGACGA — higher, 0.0929
- ATAGACAC — higher, 0.245
- ATAGACAT — higher, 0.428
- ATAGACAG — higher, 0.202
- ATAGACAA — higher, 0.41
- ATCGTCTA — higher, 0.0246
- ATGAAGTC — lower, -0.0197
- ACAGCTCG — lower, -0.137
- TAGGAATA — higher, 0.0598
- AACCATGT — higher, 0.0974
- ATGCAGGC — lower, -0.112
- ACATTTAG — higher, 0.279
- GCATTTAC — higher, 0.0372
- ACATTTAC — higher, 0.333
- ACATTTAT — higher, 0.319
- CCATTTAC — higher, 0.0112
- AGATTTAT — higher, 0.0411
- CACAAGCC — lower, -0.139
- CATCAGTA — higher, 0.0122
- AGTGGTCG — lower, -0.0675
- AGTTAAAT — higher, 0.0476
- CGTGTTAA — lower, -0.00332
- ATTTCGGA — higher, 0.239
- AGGGGACA — higher, 0.386
- CGGGGACA — higher, 0.396
- GGGGGACA — higher, 0.287
- TGGGGAAA — lower, -0.0201
- AGGGGACT — lower, -0.151
- TGGGGACA — higher, 0.433
- AGGGGACG — lower, -0.0829
- CGGGGACC — lower, -0.1
- CGGGGACG — lower, -0.152
- CTTGAGAC — higher, 0.0475
- GACGTTAC — higher, 0.0854
- AGGACGTC — higher, 0.177
- GAGAAACA — higher, 0.0761
- CGAGTGGC — lower, -0.181
- GTGTCGCA — higher, 0.0382
- ATGTCGCC — higher, 0.115
- ATGTCGCA — higher, 0.38
- ATGTCGCG — higher, 0.387
- AGGTCGCG — higher, 0.0713
- ACGTCGCG — higher, 0.138
- GGGGCCAC — lower, -0.325
- CTCGCGAC — higher, 0.0116
- GTCGCGAC — higher, 0.349
- GTCGCGAA — higher, 0.141
- AAGCTGGT — lower, -0.026
- TAGGCCTA — lower, -0.0564
- CCGTTGTA — higher, 0.187
- ACGTTGTC — higher, 0.119
- CCGTTGTC — higher, 0.304
- CAGTTGTA — higher, 0.069
- AAGTTGTC — higher, 0.298
- CAGTTGTC — higher, 0.32
- ACATTCTG — higher, 0.162
- TAGCAGGA — higher, 0.0461
- GCACCCGC — lower, -0.163
- ACATTGGC — lower, -0.0178
- ATTCAGGC — higher, 0.0647
- TACATTGA — higher, 0.105
- CACATTGA — higher, 0.0276
- CACATTGC — higher, 0.115
- AACATTGC — lower, -0.162
- GACATTGC — higher, 0.434
- GACATTGA — higher, 0.386
- ATCCCGGG — higher, 0.0417
- CAGAGACA — higher, 0.204
- GCTCAAGA — lower, -0.102
- CACGGCTG — lower, -0.156
- CAGGTGGA — lower, -0.193
- CTGCCCTC — lower, -0.329
- ATAAAGTC — higher, 0.305
- GAAAAGTC — higher, 0.326
- ATAAAGTG — higher, 0.154
- GAAAAGGC — lower, -0.0462
- AAAAAGTC — higher, 0.418
- CAAAAGTC — higher, 0.282
- ACAAAGTC — higher, 0.236
- GAAAAGTA — higher, 0.167
- ATAAAGTA — higher, 0.243
- AAGCGAGA — lower, -0.127
- CGGCCACG — lower, -0.189
- GACCCGAC — lower, -0.0784
- AGGTAATC — lower, -0.139
- AACAAAAG — higher, 0.101
- ACAGCGTG — higher, 0.0507
- AAATGTAC — higher, 0.371
- ATATGTAC — higher, 0.371
- CTATGTAC — higher, 0.189
- ATATGTAA — higher, 0.131
- GAATGTAA — lower, -0.0699
- GAATGTAC — higher, 0.342
- AAATGTAG — lower, -0.0386
- GAATGTGC — lower, -0.148
- CAATGTAC — higher, 0.195
- ATATCACG — lower, -0.0452
